# From PubChem BioAssay AID2384 (Southern Research Specialized Biocontainment Screening …, 2010)
# Hit rate of the full screen: of about 2,300 compounds, about 1,100 (48%) were called active. So high a share suggests a set chosen from earlier hits. The list shows a part of the results. Entries with a potency or affinity are not part of this list. Values without a mark were called inactive. How the calls were made is not given here.
# Experiment: S. typhi counter-screen signal inhibition – fluorescence, 4 h, counter-screen for PhoP regulon inhibitor project, dose response (AID 2384)
# Details: S. typhi GFP reporter counter-screen; series mostly up to 150 µM; inhibition: at the top concentration
row,Compound,inhibition
1,Cc1ccc(CCNC(=O)c2cc(S(=O)(=O)N3CCCCC3)c[nH]2)cc1,-18.9%
2,O=C(N/N=C/c1c(Cl)nc2ccccn2c1=O)c1cccnc1,18.8%
3,O=c1c2ccccc2nc(COc2ccccc2)n1/N=C/c1ccc(O)cc1O,18%
4,COc1nnc(-c2ccc(N3CCOCC3)c(NC(=O)c3ccc(C)cc3)c2)c2ccccc12,18.7%
5,CC(C)(C)NC(=O)NC(=O)COC(=O)CCC1CCCC1,2.02%
6,COc1ccc(OC)c(CCNC(=O)CS(=O)(=O)Cc2nc(-c3ccccc3C)oc2C)c1,-14.6%
7,COc1nccnc1NS(=O)(=O)c1ccc(N=Cc2c(C)[nH]n(-c3ccc(C)c(C)c3)c2=O)cc1,-9.46%
8,COc1ccc(NC(=O)c2cc(Br)c(Br)s2)cn1,36.2%
9,COc1cc2[nH]c(=S)n(CC3CCCO3)c(=O)c2cc1OC (centres undefined),-6.65%
10,Cc1cc([N+](=O)[O-])nn1CC(=O)Nc1cccc2nonc12,22.1%
11,CN1CCN(c2ccccc2NC(=O)c2cc3c(s2)-c2ccccc2OC3)CC1,-9.06%
12,COc1ccc(C)cc1S(=O)(=O)N1CCCC(C(=O)NCC2CCCO2)C1 (centres undefined),4.17%
13,COc1ccc(NC(=O)COC(=O)c2ccc([N+](=O)[O-])o2)cc1Cl,15.3%
14,C/C(Cn1nnc([N+](=O)[O-])n1)=N\NC(=O)c1ccccc1,-28.4%
15,O=C(Nc1ccc(Cc2ccncc2)cc1)c1cccs1,24.9%
16,Cc1cc2oc(C(=O)NCc3ccncc3)c(C)c2cc1C,-11%
17,O=C(Nc1ccc(N2CCOCC2)c(Cl)c1)c1ccccc1F,13.2%
18,Cc1onc(C(=O)/C=C/N(C)C)c1C(=O)Nc1nccs1,2.19%
19,Cc1cc(C)c2c(=O)[nH]c(SCC(=O)N3CCCCC3)nc2n1,-2.83%
20,COc1ccc(C2C(C(=O)N3CCC4(CC3)OCCO4)CC(=O)N2c2ccc(OC)cc2)cc1 (centres undefined),-5.55%
21,COc1ccc(-c2cc(C(=O)Nc3ccc(S(=O)(=O)Nc4onc(C)c4C)cc3)c3ccccc3n2)cc1OC,-16.4%
22,CCOc1ccc(N2C(=O)CN(O)C=C3N=c4ccccc4=C32)cc1,-4.29%

row,Compound,inhibition
1,COc1ccc(-c2nc3cc(NC(=O)Cc4ccc(OC)c(OC)c4)ccc3o2)cc1,-5.04%
2,CC(=O)c1ccc(NC(=O)CN2CCCCCC2)cc1,5.32%
3,C[N+]1(CC2COC3(CCCCC3)O2)CCCCC1 (centres undefined),2.61%
4,COc1ccc(NC(=O)C2CCCN(C(=O)NC3CCCCC3)C2)cc1OC (centres undefined),-7.47%
5,CCn1nnnc1SCC(=O)c1cc(Cl)ccc1OC,26.2%
6,O=c1cc(-c2ccccc2)nc2nc(-c3ccco3)[nH]n12,35%
7,C#CCOCCOCCOCCNc1nc(N2CCN(C(=O)CCCCCCCCCCNC(=O)[C@H]([C@@H](C)CC)n3cc(CCCCCN)nn3)CC2)nc(N2CCN(C(=O)CCCCCCCCCCNC(=O)[C@@H]([C@H](C)O)n3cc(C)nn3)CC2)n1,10.8%
8,CS(=O)(=O)N1CC(C(=O)NC2CC2)Oc2ccc(Cl)cc21 (centres undefined),-21%
9,Cc1ccc(SCc2[nH]nc3c2C(c2cccnc2)C(C#N)=C(N)O3)cc1 (centres undefined),1.18%
10,CCOC(=O)C1=C(C)NC(SCC(N)=O)=C(C#N)C1c1ccncc1 (centres undefined),4.95%
11,CN(CC(=O)NCc1ccncc1)S(=O)(=O)c1ccccc1,-1.72%
12,COCCNC(=S)N=Nc1c(O)[nH]c2ccc([N+](=O)[O-])cc12,1.83%
13,c1ccc2c(c1)nc(N1CCOCC1)c1c3ccccc3[nH]c21,-17.1%
14,Cc1cc(C)c(CSc2ncnc3nc[nH]c23)c(C)c1,4.91%
15,O=C(c1ccco1)N1CCCN(Cc2nc(-c3ccc4c(c3)OCO4)no2)CC1,-15.4%
16,OCn1ncn(-c2ccccc2)c1=S,7.87%
17,CCN(CC)/C(N)=N/c1nc(C)cc(C)n1,19.2%
18,Cc1cc(C)c2nc(/N=C(\N)NC(=O)c3ccccc3)nc(C)c2c1,2.46%
19,COc1ccc(OC)c(NC(=O)CSc2nnc3ccc(-c4ccncc4)nn23)c1,9.2%
20,O=c1ccn(CCc2c[nH]c3ccccc23)c2c1CCCC2,-0.3%
21,O=C(NCc1ccccc1)N[C@@H](Cc1c[nH]c2ccccc12)C(=O)O,8.61%
22,CN(C)C(=O)CC12CC3CC(C1)CC(CC(=O)N(C)C)(C3)C2,3.13%

row,Compound,inhibition
1,Cc1cc(Cl)ccc1OCC(=O)Nc1nc(-c2cccnc2)cs1,-11.5%
2,CCOC(=O)C1CCCN(C/C(O)=C(\C#N)c2nc(-c3ccccc3)cs2)C1 (centres undefined),8.93%
3,O=C(Cn1[nH]c(=O)c2ccccc2c1=O)Nc1ccc(-c2nnc3n2CCCCC3)cc1,-15.2%
4,O=C1C2C3C=CC(CC3)C2C(=O)N1/N=C/c1ccc(O)cc1 (centres undefined),-17.8%
5,Cc1cccc(NC(=O)c2sc3nc(-c4ccccc4)cn3c2C)n1,-13.9%
6,O=C(Nc1ccc(N2CCOCC2)c(Cl)c1)c1ccc(-n2cnnc2)cc1,-13.5%
7,CCOC(=O)C1=C(C)NC(=O)NC1c1ccc(NC(C)=O)cc1 (centres undefined),-8.05%
8,CSC1=NC2(C)CCCCC2C12C=CC(=O)C=C2 (centres undefined),-21.2%
9,Nc1cncc(C(=O)O)c1,-53%
10,CC1CCCC(NC(=O)COC(=O)CCSc2ccccc2)C1C (centres undefined),11.9%
11,Cc1cccc(NC(=O)CSc2nc3c([nH]c4ccccc43)c(=O)n2C)c1,-5.51%
12,CC(C)OCCCn1c(=S)[nH]c2cc3c(cc2c1=O)OCO3,-4.16%
13,CCS(=O)(=O)N1CCC(C(=O)NCc2cc(OC)ccc2OC)CC1,-21.9%
14,CC(C)c1ccc(N(C(=O)C(F)(F)F)C(C(=O)NC2CCCCC2)c2ccncc2)cc1 (centres undefined),9.6%
15,COc1ccc(N2CCN(c3cc(C)c4ccc(O)cc4n3)CC2)cc1,-1.1%
16,COc1ccc(NC(=O)CCNS(=O)(=O)c2cccc3nonc23)cc1,-8.45%
17,N=c1ccccn1CC(O)COc1ccccc1 (centres undefined),-25.8%
18,Clc1ccc2nc(N3CCCCC3)[nH]c2c1,21.9%
19,CSc1nc2cc(Oc3cccc(Cl)c3Cl)c(Cl)cc2[nH]1,37.1%
20,CC(=O)c1c(C)[nH]c(C(=O)CSc2nnc(-c3ccc(Cl)cc3)n2CC2CCCO2)c1C (centres undefined),-16.2%
21,O=C(NC(O)C(=O)c1ccccc1)c1ccc(F)cc1 (centres undefined),-8%
22,Clc1ccc2c(c1)c1cc(Cl)ccc1n2CN1CCOCC1,23.5%

row,Compound,inhibition
1,CC(C)C(NC(=O)c1ccc(Cl)cc1)C(=O)NCC1CCCO1 (centres undefined),-23.1%
2,CC(=O)N(CCC1(c2ccc(C)cc2)CCOC(C(C)C)C1)Cc1ccco1 (centres undefined),16.3%
3,c1cc(N2CCCC2)ccc1C(c1nnnn1C1CCCCC1)N1CCOCC1 (centres undefined),-9.47%
4,COc1nccnc1NS(=O)(=O)c1ccc(NC(=S)NC(=O)c2cccnc2)cc1,-19.3%
5,O=C(NC(=S)Nc1ccc(S(=O)(=O)Nc2nccs2)cc1)c1cccnc1,-25.2%
6,C=C(C)COc1ccc2c(C)c(CCC(=O)NC3CC3)c(=O)oc2c1,9.62%
7,O=C(c1ccccc1)N1CCN(c2ccc([N+](=O)[O-])c(NCc3ccco3)c2)CC1,12.7%
8,O=C1C(Cl)=C(NCc2cccnc2)C(=O)c2ccccc21,-10.2%
9,CCCC(=O)Nc1c2c(nn1-c1ccc(C)cc1C)CSC2,-2.67%
10,NC(N)=NC(N)=Nc1cccc2ccccc12,17.7%
11,Cc1c(C(=O)O)oc2c3c(ccc12)OCCO3,37%
12,Cc1ccnc(NS(=O)(=O)c2ccc(N=CC3=C(O)CC(C)(C)CC3=O)cc2)n1,-5.31%
13,N#Cc1nc(Cc2ccccc2)oc1NCCN1CCOCC1,5.87%
14,N#Cc1nc(Cc2cccc3ccccc23)oc1NCCCN1CCOCC1,33.6%
15,CCCNC(=O)COc1ncnc2sc(C)c(C)c12,-23.9%
16,COc1ccc(-n2cnc3c(sc4nc(N5CCOCC5)c5c(c43)CCCC5)c2=O)cc1,-10.8%
17,Cc1cc(=O)oc2c(CN(C)Cc3ccccc3)c(O)ccc12,8.32%
18,CC(C)(C)NC(=O)c1ccc2c3c(cccc13)CC2,11.2%
19,Cc1ccc(C(=O)N2C(=S)C(c3ccc(F)cc3)=NC23CCN(C)CC3)cc1,39.8%
20,COC(=O)c1ccc(C)c(NC(=O)CN2C(=O)c3ccccc3S2(=O)=O)c1,-9.18%
21,CC(C)(C)Nc1nc(-c2ccccn2)nc2ccccc12,30.1%
22,COC(=O)c1ccccc1NC(=O)CSc1ncn[nH]1,4.44%

row,Compound,inhibition
1,O=C1Nc2ccccc2C1=Nc1ccc(S(=O)(=O)Nc2nccs2)cc1,-49.4%
2,Cc1ccc(-c2nc(C(=O)NCCCN(C)C)cc3c2[nH]c2ccccc23)cc1,32.1%
3,CCc1nc(C)ccc1OCC(=O)NCCCN(C)C,16.7%
4,Oc1ccc(C=Nc2ccc3ncccc3c2)c(O)c1,26.2%
5,Cc1ccc(C2CC(=O)NC(SCCC(C)C)=C2C#N)cc1 (centres undefined),-19.8%
6,C=CCN1C(=O)C(O)(CC(=O)c2c(C)n[nH]c2C)c2cc(Br)ccc21 (centres undefined),7.21%
7,Cc1cc[n+](CC(=O)c2ccc(NC(=O)c3ccccc3)cc2)cc1,29.7%
8,CCc1ccc2c(c1)CCCN2C(=O)c1ccccc1C(=O)O,-19%
9,COc1ccc2c(c1)cc1n2CCN=C1N,23%
10,COc1c(N2CCN(C(=S)NCc3ccccc3)C(C)C2)c(F)cc2c(=O)c(C(=O)O)cn(C3CC3)c12 (centres undefined),20.9%
11,CCCC(=O)c1c(NC)cc(C)oc1=O,26.1%
12,Cc1c(-c2ccccc2)[n+](=O)c2c(n1[O-])CCCC2,14.9%
13,O=C(Nc1ccc(F)cc1)C1CCC(CNc2c(N3CCCCC3)c(=O)c2=O)CC1 (centres undefined),-9.7%
14,Nc1nc(N2CCN(c3ccccn3)CC2)nc2ccccc12,3.48%
15,Cc1ccc(Cn2c(=N)c(C(=O)NCCN3CCOCC3)cc3c(=O)n4ccccc4nc32)cc1,16.7%
16,CN1CCc2nc(SCC(=O)Nc3cccc(F)c3)c(C#N)c(-c3cccs3)c2C1,-20.1%
17,CCOc1ccccc1NC(=O)CSc1nc(N)c(C#N)cc1C#N,4.14%
18,COCCn1c(SCC(=O)Nc2nnc(C)s2)nnc1-c1c[nH]c2ccccc12,15.5%
19,N#CCCn1ncc2ccccc21,-3.13%
20,C=CCOC(=O)C1=C(C)NC2(O)c3ccccc3C(=O)C12O (centres undefined),-19.4%
21,COC(=O)c1ccc(Cn2cnc3ccccc3c2=O)cc1,16.1%
